Source: PubChem BioAssay (Johns Hopkins Ion Channel Center)
Hits are enriched below; roughly 1.6% of the tested compounds scored in any of these assays.
KCNQ2 inh – inhibitors of rat KCNQ2 potassium channel; CHO-K1 KCNQ2, FluxOR thallium flux, 20 min; hits give low values; B-score at 10 µM; actives 1.1% (n = 310,000); O88943;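 active = fluorescence ratio B-score at most minus 3 library SDs, with starting brightness B-score within 2 library SDs, cut at about -5.5 in these data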
KCNQ2 enhance – potentiators of rat KCNQ2 potassium channel | CHO-K1 KCNQ2, FluxOR thallium flux fluorescence; hits give high values | O88943 | B-score at 10 µM | actives 0.54% (n = 310,000) | AID 2239;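 active = fluorescence ratio B-score at least 3 SD of library B-scores, with initial fluorescence B-score within 3 of them, cut at about 5.3 in these data; same plate scores as AID 2156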;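 also: B-score of peak minus minimum over baseline fluorescence ratio after K+ and Tl+ stimulus; positive B-score means potentiation of KCNQ2 with more thallium influx and brighter signal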
Kir21 conf inh – confirmation of mouse Kir2.1 potassium channel inhibitors; Kir2.1-expressing cells, FluxOR thallium flux fluorescence; hits give low values; actives 41% (n = 2,300); shares compounds with KCNQ2 enhance; Tl flux remaining, % of negative control (hits give low values), % at 10 µM;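 active = Primary-screen hit whose thallium flux fell at least 3 control SD below untreated wells in both duplicates, with normal baseline fluorescence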;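 also: 0% = blank wells without stimulus and 100% = stimulated no-compound controls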
HEK293 Tl flux – counter-screen for Kir2.1 inhibitors: effect in parental HEK293 cells; actives 19% (n = 2,300); shares compounds with KCNQ2 enhance; FluxOR thallium flux fluorescence; 0% = unstimulated blank wells; AID 2105; FluxOR signal as % of negative control (100 = no effect), % at 10 µM;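 active = dye signal at least 3 control SD above or below untreated wells in both duplicates, raw fluorescence within 3, either direction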;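 also: percent is based on the flux ratio of peak minus minimum fluorescence over baseline F0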
CHO-K1 Tl ctr – alters thallium flux in parental CHO-K1 cells, KCNQ2 counter-screen. activity increase over 3SD of controls, % at 10 µM. FluxOR thallium flux fluorescence; zero = vehicle mean+3SD, 100% = vehicle-minus-blank window. actives 43% (n = 1,200). shares compounds with KCNQ2 enhance;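 active = signal rise of at least 3 SD above the untreated control mean, in both duplicate wells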;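 also: counter screen of KCNQ2 potentiator hits so any rise reflects channel-independent effects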
KCNQ1 sel pot – human KCNQ1 counter-target activity of KCNQ2 potentiators. shares compounds with KCNQ2 enhance. CHO KCNQ1 stable, FluxOR thallium flux fluorescence; beyond 3SD, as % of vehicle-control signal. activation over 3SD threshold, % at 10 µM. actives 28% (n = 1,200);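 active = fluorescence ratio rise of at least 3 SD of vehicle wells above their mean, in both replicate wells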;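 also: 0% = vehicle mean plus 3 SD and 100% = vehicle minus unstimulated blank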
Target sequence (P51787 whole entry, looked up): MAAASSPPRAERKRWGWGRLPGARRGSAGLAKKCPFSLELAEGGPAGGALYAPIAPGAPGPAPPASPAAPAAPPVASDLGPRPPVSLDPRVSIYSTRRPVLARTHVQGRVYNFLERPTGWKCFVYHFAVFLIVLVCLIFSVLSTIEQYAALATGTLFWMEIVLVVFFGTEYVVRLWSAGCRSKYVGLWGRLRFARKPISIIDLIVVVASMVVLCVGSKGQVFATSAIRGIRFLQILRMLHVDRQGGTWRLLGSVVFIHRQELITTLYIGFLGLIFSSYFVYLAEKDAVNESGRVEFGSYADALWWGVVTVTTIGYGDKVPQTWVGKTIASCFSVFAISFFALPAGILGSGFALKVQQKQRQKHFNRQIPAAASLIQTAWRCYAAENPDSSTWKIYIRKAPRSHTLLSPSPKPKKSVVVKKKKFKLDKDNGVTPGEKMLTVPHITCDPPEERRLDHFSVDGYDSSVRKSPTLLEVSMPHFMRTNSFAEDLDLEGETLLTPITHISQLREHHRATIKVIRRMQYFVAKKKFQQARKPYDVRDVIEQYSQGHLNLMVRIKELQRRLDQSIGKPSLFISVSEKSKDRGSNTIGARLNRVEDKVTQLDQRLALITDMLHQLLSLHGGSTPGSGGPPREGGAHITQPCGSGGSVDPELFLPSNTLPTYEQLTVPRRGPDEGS
KCNQ2 pot confirm – confirmation of rat KCNQ2 potassium channel potentiators; shares compounds with KCNQ2 enhance; CHO-KCNQ2 cells, FluxOR thallium flux fluorescence; potentiation, less the hit threshold, % at 10 µM; actives 68% (n = 1,200); AID 2287;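 active = fluorescence ratio rising 3 SD or more over the vehicle control mean in both replicates, plus primary screen hit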;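 also: peak minus minimum thallium fluorescence divided by baseline after K/Tl stimulus; 0% = vehicle mean plus 3 SD and 100% = vehicle minus unstimulated blank difference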
Kir21 spec – mouse Kir2.1 off-target activity of KCNQ2 potentiators. AID 2345. activity over 3SD threshold, % at 10 µM. HEK293 Kir2.1, FluxOR thallium flux fluorescence. shares compounds with KCNQ2 enhance. actives 2% (n = 1,200);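 active = fluorescence ratio rise of at least 3 SD above the vehicle-control mean, seen in both replicates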;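 also: 0% = vehicle mean plus 3 SD and 100% = vehicle minus no-stimulus blank window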
KCNQ2 W236L pot – potentiates the retigabine-insensitive rat KCNQ2 W236L mutant channel | current increase over 3SD of negative controls (%), hits give high values, % at 25 µM | CHO KCNQ2-W236L, automated patch clamp current | actives 10% (n = 940) | shares compounds with KCNQ2 enhance | AID 2558;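 active = current increase at least 3 SD of the untreated controls above them in both duplicate recordings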
* = called active by the depositor; i = inactive; . = no result shown.

SMILES	KCNQ2 inh	KCNQ2 enhance	Kir21 conf inh	HEK293 Tl flux	others
COc1ccc(CCN2CCCC(CN(C)Cc3cccc(OC)c3)C2)cc1 (configuration not stated)	i	0.89	33%*	i
CCC1Oc2ccc(C)cc2N(CC(=O)NCCCN2CCOCC2)C1=O (configuration not stated)	i	1.5	.	.
c1ccc(CCNc2ccnc3cc4ccccc4cc23)cc1	i	0.82	i	i
N/C(=N\OC(=O)CCC1CCCC1)c1ccc([N+](=O)[O-])cc1	i	0.44	.	.
Cc1cc(-c2ccccc2)nc2c(Br)c(=O)[nH]n12	i	.	.	.
Cc1ccc(OCC(=O)Nc2ccc(N(C)C)cc2)cc1	i	1.4	.	.
CS(=O)(=O)N(CC(N)=O)Cc1ccc(Cl)cc1	i	1.1	.	.
CC(C)(C)c1ccc(Oc2ccc(N)cn2)cc1	i	12*	i	68%*	CHO-K1 Tl ctr=65*;KCNQ1 sel pot=-19;KCNQ2 pot confirm=73*;Kir21 spec=-34;KCNQ2 W236L pot=i
COc1ccccc1/C=N/NC(=O)c1ccc(-c2ccccc2)cc1	i	.	.	.
CC(NC(=O)/C=C/c1ccccc1)c1ccccc1 (configuration not stated)	i	17*	i	i	CHO-K1 Tl ctr=2.8*;KCNQ1 sel pot=20*;KCNQ2 pot confirm=30*;Kir21 spec=-10;KCNQ2 W236L pot=i
Cc1c(N=NC2=C(O)CC(C)(C)CC2=O)cc2c(c1[N+](=O)[O-])C(C)(C)CC2(C)C	i	6.7*	i	i	CHO-K1 Tl ctr=42*;KCNQ1 sel pot=-11;KCNQ2 pot confirm=0;Kir21 spec=-31;KCNQ2 W236L pot=i
CC(NS(=O)(=O)c1ccc(Br)s1)c1ccccc1 (configuration not stated)	i	0.04	50%*	i
COc1cc(OC)c(OC)cc1CNc1cc(C)ccc1OC	i	.	54%*	i
O=C(Nc1ncccn1)c1cccc(Cl)c1	i	0.27	.	.
CCCCCc1ccc(CC(=O)Nn2c(C)nc3ccccc3c2=O)cc1	i	15*	i	i	CHO-K1 Tl ctr=10*;KCNQ1 sel pot=-8;KCNQ2 pot confirm=93*;Kir21 spec=-40;KCNQ2 W236L pot=i
O=C(c1cc(C(=O)c2ccco2)cc(C(=O)c2ccco2)c1)c1ccco1	i	0.77	.	.
O=C(Nc1cccnc1)c1ccc(Oc2ccccc2)cc1	i	18*	i	i	CHO-K1 Tl ctr=-12;KCNQ1 sel pot=-18;KCNQ2 pot confirm=85*;Kir21 spec=-49;KCNQ2 W236L pot=i
O=C(c1ccco1)N1CCN(C(=O)c2ccc(-c3cccc(C(F)(F)F)c3)o2)CC1	i	0.1	.	.
Cc1cc(C(=O)NC2CCCN(Cc3ccc(Cl)cc3)C2)no1 (configuration not stated)	i	.	.	.
CCC1(CC)C(=O)C2=C3C1[C@H](C(=O)OC)C=C(C(=O)OC)C[C@H]3n1c(=O)n(C)c(=O)n1[C@H]2C (some centres not stated)	i	0.19	.	.
Cc1ccc2c(CC(=O)OCc3nc(N)nc(Nc4ccccc4C)n3)coc2c1	i	11*	i	i	CHO-K1 Tl ctr=17*;KCNQ1 sel pot=-14;KCNQ2 pot confirm=15*;Kir21 spec=-37;KCNQ2 W236L pot=i
CC(C)O/C(=N\S(=O)(=O)c1ccc(Cl)cc1)c1ccccc1	i	.	66%*	i
CC(C)(C)OC(=O)NC(Cc1ccccc1)C(=O)O (configuration not stated)	i	0.6	.	.
Cc1ccc(CC(=O)N(Cc2ccccc2)c2ccccn2)cc1	i	.	.	.
CCc1c(C)nc2cc(-c3cc(OC)cc(OC)c3)nn2c1N1CCCC1	i	0.09	.	.
SMILES	KCNQ2 inh	KCNQ2 enhance	Kir21 conf inh	HEK293 Tl flux	others
Oc1cccc(Nc2nc(NCC3CCCO3)c3ccccc3n2)c1 (configuration not stated)	i	.	.	.
O=C(C[n+]1cccc2ccccc21)c1ccc(Br)cc1	i	0.78	.	.
N#C/C(=C\c1cccc(Oc2ccccc2)c1)C(=O)N1CCOCC1	-6.4*	-6.4	36%*	i
CCOC(=O)CNC(=O)C12CC3CC(CC(C3)C1)C2	i	0.43	.	.
O=C(NC1CCCC1)c1ccccc1-c1ccccc1	i	1.2	.	.
COc1cc(OC)cc(C(=O)Nn2cc(C(=O)N3CCN(C)CC3)c3ccccc3c2=O)c1	i	0.49	.	.
COc1ccc(-c2noc(CCCC(=O)NC3CCCCC3)n2)cc1	i	0.77	.	.
COc1nc(OC)nc(N2CCC(C(=O)Nc3cccc4c3CCCC4)CC2)n1	i	.	.	.
O=C(CN1C(=O)COc2ccc(S(=O)(=O)N3CCCCC3)cc21)NCc1ccc(F)cc1	i	2.4	.	.
Cc1ccc(C(C2C(=O)CC(C)(C)CC2=O)C2C(=O)CC(C)(C)CC2=O)s1	i	5.6*	i	i	CHO-K1 Tl ctr=-1;KCNQ1 sel pot=-20;KCNQ2 pot confirm=-31;Kir21 spec=-58
COc1ccc(C[C@H]2CN3C(=NC[C@@H]3C(C)C)N2C[C@H](C)NC(=O)c2ccc(C)c(Br)c2)cc1	i	.	55%*	i
CN(C(=O)c1ccccc1F)C(c1ccccc1)c1ccccc1	i	.	66%*	i
CCOc1ccc(CN2CCC(Cc3ccccc3)CC2)cc1	i	0.4	41%*	i
NC(N)=NN=C1CCCCCCCCCCC1	i	.	i	i
Cn1c(SC(C(=O)Nc2ccc(F)cc2)c2ccccc2)nc2ccccc21 (configuration not stated)	i	1.3	.	.
COC(=O)c1cn(NC(=O)CC2CCCCC2)c(=O)c2ccccc12	i	14*	i	i	CHO-K1 Tl ctr=-10;KCNQ1 sel pot=-15;KCNQ2 pot confirm=75*;Kir21 spec=-31;KCNQ2 W236L pot=i
Cc1ccc(CCN2CC(C(=O)NCCCN(C)Cc3ccccc3)CC2=O)cc1 (configuration not stated)	i	0.04	.	.
CCOC(=O)c1nn(-c2ccc(C)c(C)c2)c(=O)c2c(N)scc12	i	.	.	.
COc1cccc(C(=O)NCc2ccco2)c1	i	8.9*	i	74%*	CHO-K1 Tl ctr=-10;KCNQ1 sel pot=-12;KCNQ2 pot confirm=-31;Kir21 spec=-45
CCN(c1ccccc1)S(=O)(=O)c1ccc(C(C(=O)OC)C(=O)OC)c([N+](=O)[O-])c1	i	.	.	.
CC(C)CNS(=O)(=O)c1cc2c3c(c1)CC(=O)N3CCC2	i	1.2	.	.
O=C(NNc1ncc(C(F)(F)F)cc1Cl)c1ccc(Cl)c(Cl)c1	i	12*	i	i	CHO-K1 Tl ctr=-12;KCNQ1 sel pot=-19;KCNQ2 pot confirm=1.2*;Kir21 spec=-30;KCNQ2 W236L pot=6.1%*
Cc1ccc(-c2cccc(C(=O)NCc3ccccc3)n2)c2ccccc12	i	.	.	.
CCn1nnnc1-c1ccc(OC)c(S(=O)(=O)Nc2ccc(S(N)(=O)=O)cc2)c1	i	.	.	.
COc1cc2[nH]c(C(=O)NCc3ccccc3)cc2c(OC)c1OC	i	.	i	i
Cc1cc(C(=O)OCC(=O)N(C)c2ccccc2)ccc1[N+](=O)[O-]	i	.	.	.
CCOc1ccccc1NC(=O)Cn1c(=O)n(-c2ccc(OC)cc2OC)c(=O)c2c(C)c(C(=O)N(CC)CC)sc21	i	.	.	.
COc1ccc(NC(=O)C(=O)N/N=C(\C)CC(=O)Nc2cc(C)ccn2)c(OC)c1	i	1	.	.
COc1cc(F)ccc1S(=O)(=O)n1c(C)nc2ccccc21	i	.	52%*	i
